# Assay outcomes: PubChem, several laboratories
# Mtb hypoxia rep: inhibitors of hypoxia-regulated fluorescent reporter in Mycobacterium tuberculosis; M. tuberculosis hypoxia-regulated fluorescent reporter, fluorescence; fluorescence inhibition, % (test concentration not listed); 300,000 compounds, 0.1% hits; AID 1159583; in the data active means fluorescence inhibition mostly above about 23%, no sharp cut-off; inactive means mostly below about 17%
# Mtb bLac sens: beta-lactam sensitization of Mtb H37Rv; M. tuberculosis H37Rv growth with meropenem, percent inhibition; inhibition, % at 25 µM; 330,000 compounds, 0.27% hits; AID 434955;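 further: growth measured after seven days incubation then overnight dye step; 0% = bacteria only wells and 100% = bacteria with antibiotic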
# RecA intein inh: blocks M. tuberculosis RecA intein splicing; P9WHJ3; cell-free RecA intein splicing, fluorescence; inhibition, % (concentration not given with the values); 290,000 compounds, 0.75% hits; AID 2221; in the data active means inhibition above about 30%; inconclusive means no clear call, values can overlap the other calls;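 further: 0% = vehicle wells and 100% = reference inhibitor control wells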
# Target sequence (P9WHJ3 whole entry, looked up): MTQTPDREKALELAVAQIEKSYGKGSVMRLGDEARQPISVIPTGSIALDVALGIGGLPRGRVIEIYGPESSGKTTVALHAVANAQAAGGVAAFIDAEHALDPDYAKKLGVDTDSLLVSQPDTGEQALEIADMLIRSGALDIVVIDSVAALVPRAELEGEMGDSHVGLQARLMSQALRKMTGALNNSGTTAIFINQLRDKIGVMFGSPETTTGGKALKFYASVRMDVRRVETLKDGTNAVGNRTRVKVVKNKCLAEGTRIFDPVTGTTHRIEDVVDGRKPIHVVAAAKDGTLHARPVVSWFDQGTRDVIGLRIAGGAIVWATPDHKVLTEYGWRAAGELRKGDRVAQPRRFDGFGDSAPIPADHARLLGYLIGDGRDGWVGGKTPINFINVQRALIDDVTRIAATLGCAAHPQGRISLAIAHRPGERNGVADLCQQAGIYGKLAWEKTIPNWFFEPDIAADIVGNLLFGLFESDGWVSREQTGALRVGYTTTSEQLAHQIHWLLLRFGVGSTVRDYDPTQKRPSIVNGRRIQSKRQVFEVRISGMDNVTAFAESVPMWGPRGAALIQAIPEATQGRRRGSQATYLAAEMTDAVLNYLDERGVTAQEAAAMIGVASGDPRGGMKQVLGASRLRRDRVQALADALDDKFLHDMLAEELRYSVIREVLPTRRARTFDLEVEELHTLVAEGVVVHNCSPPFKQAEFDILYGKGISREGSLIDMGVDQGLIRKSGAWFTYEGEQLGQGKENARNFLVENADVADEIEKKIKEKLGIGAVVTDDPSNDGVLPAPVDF
# CCHFV vOTU inh: blocks the CCHF virus ovarian tumor domain protease; inhibition, % at 11.5 µM; 370,000 compounds, 0.55% hits; CCHFV vOTU protease, Pep-AMC fluorescence; in the data active means inhibition above about 30%; further: 0% = vehicle wells with enzyme and 100% = no enzyme wells
# PfHsp40 yeast: restores yeast growth despite PfHsp40 toxicity; 340,000 compounds, 0.68% hits; S. cerevisiae expressing PfHsp40, growth rescue, ATP luminescence; AID 504582; growth rescue, % at 12.5 µM; in the data active means growth rescue above about 28%, passing the limit was not always enough; inconclusive means no clear call, values can overlap the other calls;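 further: yeast W303a lacking pdr1 and pdr3 grown in galactose medium; growth measured after three days at 30 °C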
# GFP chromophore: counter-screen: blocks GFP chromophore formation | shares compounds with RecA intein inh | AID 434968 | cell-free GFP chromophore formation, fluorescence | EC50, µM | 2,100 compounds, 83% hits
# Starred values were filed as active, the others as inactive; ? = inconclusive; · = no result shown. A selection: hits, their analogues and other compounds. The true share with any hit is near 1.7%. Unless noted, how the calls were made is not given here.
SMILES,Mtb hypoxia rep,Mtb bLac sens,RecA intein inh,CCHFV vOTU inh,PfHsp40 yeast,GFP chromophore
COc1cc(OC)cc(C(=O)N/N=C(\C)CC(=O)Nc2ccccn2)c1,·,-2,56*,-3,0,24*
CCOC(=O)c1c(N=CC2=C(O)CC(C)(C)CC2=O)sc(C(C)=O)c1C,4,·,·,·,·,·
Nc1nn2c(-c3ccccc3)cc(=O)[nH]c2c1N=Nc1ccc(Br)cc1,12,·,·,-9,0,·
COc1ccc(S(=O)(=O)Nc2ccc(O)c3ccccc23)cc1,5,30,96*,82*,-2,0.14*
CS(=O)(=O)c1ccc(C(=O)OCC(=O)NC23CC4CC(CC(C4)C2)C3)cc1[N+](=O)[O-],10,-1,32*,10,-1,>38
CS(=O)(=O)Nc1ccc(-c2cc(C=C3SC(N)=NC3=O)c[nH]c2=O)cc1,-3,·,·,·,·,·
O=C(Nc1cccc(Cl)c1)Nc1cnccn1,4,-14,0,-12,2,·
O=C(CSc1ccc(-c2ccccn2)nn1)c1ccc(F)cc1,-6,80,5,-4,6,·
CCn1c(SCC(=O)NN=C/C=C/c2ccccc2[N+](=O)[O-])nnc1-c1ccc(Cl)cc1,2,·,·,·,·,·
CC(=O)NN1C(=O)c2ccccc2NC1c1cccc([N+](=O)[O-])c1 (stereo unspecified),9,-7,-3,-9,0,·
O=C(CCl)c1ccc2c(c1)CCN2C(=O)C1CCCCC1,9,100,80*,-8,1,>38
CC(NC(=O)CCNS(=O)(=O)c1ccccc1)c1ccccc1 (stereo unspecified),3,-1,-3,5,0,·
Clc1ccc(N2CCOCC2)nn1,1,0,-1,-4,-2,·
CCC1=Nc2cc(C(=O)NCCN3CCCC3)ccc2Sc2ccccc21,6,-2,38*,14,-1,>38
C=C1C(=O)O[C@@]23C1CCC(C)C2CC[C@@]1(C)OC31 (stereo partly specified),25,·,·,·,·,·
CCSc1nc(O)cc(=O)[nH]1,·,6,-1,-11,0,·
O=c1cc(-c2ccc(F)cc2)[nH][nH]1,8,5,98*,-3,15,2.3*
CCOc1ccccc1C1C(C#N)=C(N)Oc2n[nH]c(CC)c21 (stereo unspecified),11,5,32*,-3,-2,33*
[O-]C1=N/[N+](=C/c2ccc(Cl)cc2)CC1,·,-11,73*,4,3,29*
CCC(C)N(C(=O)Cn1nc(Cc2ccncc2)c2ccccc2c1=O)C(C)CC (stereo unspecified),·,·,·,0,·,·
COc1ccc(C2Cc3cc(O)cc(O)c3C(=O)O2)cc1O (stereo unspecified),-1,·,·,·,·,·
ON=C1CCCc2oc3c(c21)CCCC3,8,·,·,·,·,·
COc1ccc(OCC(=O)NN=C(C)Cc2ccccc2)cc1,5,·,·,·,·,·
O=S(=O)(Nc1ccc(-n2cnnn2)cc1)c1ccc(F)c(F)c1F,13,-1,30*,11,-2,>38
CCCNC(=O)c1c(N)n(Cc2ccc3c(c2)OCO3)c2nc3ccccc3nc12,3,-17,-2,·,0,·
SMILES,Mtb hypoxia rep,Mtb bLac sens,RecA intein inh,CCHFV vOTU inh,PfHsp40 yeast,GFP chromophore
CC(C)Oc1cccc(C(=O)C2CCCN(C(=O)c3csnn3)C2)c1 (stereo unspecified),-2,-6,52*,3,0,>38
Cc1[nH]nc2c1C1(CCN(Cc3ccccc3)CC1)C(C#N)=C(N)O2,·,-8,85*,1,-1,14*
O=C(NN=Cc1ccc(OC(=O)c2ccccc2Cl)cc1)c1cc(O)cc(O)c1,9,·,·,·,·,·
C/C(CC(=O)Nc1ccccn1)=N\NC(=O)Cc1cccc2ccccc12,·,4,87*,-3,-2,8.6*
COC(=O)[C@]12C[C@H](CC(=O)NCc3ccc(OC)c(OC)c3)C(=O)N(CCC3=CCCCC3)C1=C[C@H](C(C)C)O[C@@H]2C1CC1,·,·,·,18,·,·
COc1ccc(N/N=C(\C#N)C(=N)SCc2ccccc2)cc1,·,·,55*,21,209*,24*
C=CCOc1ccccc1CN(C(=O)CCl)c1ccc2c(c1)OCO2,·,96,81*,-8,-1,8.3*
Cc1ccc([C@@H]2CC=C(C(=O)O)[C@H](c3ccccc3)N2S(=O)(=O)c2ccc(C)cc2)cc1,·,-3,·,0,4,·
COc1ccc(N(C(=O)c2ccco2)C(C(=O)NC2CCCCC2)c2cccs2)cc1OC (stereo unspecified),9,-7,3,6,0,·
CN(CCC#N)C(=O)Cn1nc(Cc2ccncc2)c2ccccc2c1=O,4,2,49*,-7,1,>38
COc1ccc(C)cc1NC(=O)CSc1nnc(COc2ccccc2)n1Cc1ccco1,2,-2,10,10,1,·
Cn1c(-c2ccccc2)c(C(=O)CCl)c2ccccc21,15,·,42*,-1,2,14*
C#CCOCCOCCOCCNc1nc(N2CCN(C(=O)C(C)n3cc(CCC(=O)O)nn3)CC2)nc(N2CCN(C(=O)C(CCCCN)n3cc(CCCC)nn3)CC2)n1 (stereo unspecified),14,·,·,·,·,·
Oc1ccc(F)c2cccnc12,7,100,-1,-14,-1,·
O=C(c1cccc(C(F)(F)F)c1)C1CCCN(Cc2ncc[nH]2)C1 (stereo unspecified),9,-1,38*,-10,14,>38
Cc1cccc(CS(=O)(=O)c2nnc([C@H](Cc3ccccc3)NC(=O)OC(C)(C)C)o2)c1,6,13,36*,·,373*,11*
O=C(NN=C/C=C\c1ccccc1[N+](=O)[O-])c1cccs1,-3,·,·,·,·,·
CN1CCc2c(sc3c2c(=O)n(-c2ccccc2)c2nnc(SCc4ccc(F)cc4)n32)C1,7,·,·,-3,-2,·
CCOC(=O)C1CCC2(CC1)C(C#N)=C(N)Oc1n[nH]c(C)c12 (stereo unspecified),3,-6,79*,3,0,>38
CC[n+]1ccc2cc(OC)c(OC)cc2c1Cc1ccc(OC)c(OC)c1,·,-5,51*,·,0,>38
CC(=O)NC(=Cc1ccccc1)c1ccccc1,18,·,·,·,·,·
CS(=O)(=O)c1ncc(Cl)c(C(=O)Nc2ccc(OC(F)F)cc2)n1,·,100,79*,·,3,11*
COc1ccc(N(C(=O)CCl)C(C(=O)NCCc2ccccc2)c2cccs2)cc1Cl (stereo unspecified),7,88,77*,12,2,0.96*
CC(=O)N1CC2(c3ccccc3)CN(C(C)=O)CC(c3ccccc3)(C1)C2=O,5,-4,62*,-6,0,>38
CC(NCc1ccccc1)=C(C#N)C(=O)NCc1ccccc1,5,·,·,·,·,·
O=C(NN=C/C=C/c1ccco1)c1cccs1,9,·,·,·,·,·
CC1(C)Oc2ccc3ccc(=O)oc3c2C(C=NO)C1=O (stereo unspecified),14,·,·,·,·,·
COc1cccc(C(=O)O/N=C(\N)c2ccc([N+](=O)[O-])cc2)c1OC,-7,5,52*,-5,-3,>38
